# According to PubChem BioAssay AID463173 (ICCB-Longwood Screening Facility, Harvard Medical School, 2010):
# Screen size: about 52,000 compounds; about 4,300 (8.3%) were called active. Many of the other results were omitted from the sample, so actives are more common in it than they were. Values without a mark were called inactive. Rule as the data show it: active = survival mostly below about 52% (no sharp cut-off); inactive = mostly above about 56%.
# Test system: DeltatarO mutant
# Test: S. aureus survival, RN4220 and DeltatarO strains – OD600, teichoic acid synthesis inhibitors, primary screen (AID 463173)
# Details: S. aureus RN4220 wild type/DeltatarO growth, OD600, 18 h, hits give low values, screened at 18.75 µg/mL (by protocol)
row,Compound,survival
1,Cc1ccc(CNC(=O)c2c(-c3cccc(Br)c3)noc2C)o1,87%
2,COc1ccc(CNC(=O)C2CCCCN2S(=O)(=O)c2ccc(F)cc2)cc1 (configuration not stated),95%
3,Cc1csc2nc(COC(=O)c3ccc(F)cc3)cc(=O)n12,72%
4,CCOC(=O)c1c(NC(=O)c2cc3ccccc3c(=O)o2)sc2c1CCCC2,45% (active)
5,COC(=O)c1cc(NC(=O)Cn2nc(C)n3cccc3c2=O)cc(C(=O)OC)c1,87%
6,CCOc1nc(-c2ccc(C)cc2)ccc1-c1noc(-c2ccccc2F)n1,54%
7,CCOc1ccc(C(=O)Nc2nc(-c3ccc(Br)cc3)ns2)cc1,76%
8,CCOC(=O)c1nc(Nc2ccc(C(=O)OC(C)C)cc2)c2ccccc2n1,68%
9,CCOc1ccc(-c2nc3ccccc3c(=O)o2)cc1,68%
10,CCNc1ccc(-c2nc(-c3ccccn3)no2)cc1[N+](=O)[O-],60%
11,CCCCCn1c(CNC(=O)c2ccc(F)cc2)nc2ccccc21,68%
12,CCn1c2c(c(=O)n3ncc(C(=O)Nc4ccc(F)c(Cl)c4)c13)CN(Cc1ccc(OC)cc1)CC2,17% (active)
13,COc1ccccc1NC(=O)C1=C(C)Nc2nc(SCc3ccccc3)nn2C1c1ccccn1 (configuration not stated),65%
14,Cc1ccc(-c2noc(CN(C(=O)c3ccc(C(C)(C)C)cc3)C(C)C)n2)cc1,-4% (active)
15,c1ccc(Nc2c(-c3c[nH]c4ccccc34)nc3ccccn23)cc1,54% (active)
16,CC(=O)N1C(Nc2ccc(C)cc2)CCN1c1ccccc1 (configuration not stated),81%
17,COc1ccc(N2CCN(C(=O)Cn3c(-c4cccs4)cc4ccccc43)CC2)cc1,80%
18,COc1cccc(NC(=O)CN2C=NS(=O)(=O)c3ccccc32)c1,122%
19,CC(=O)c1ccc(NS(=O)(=O)c2c(C)nc3scc(C)n3c2=O)cc1,88%

row,Compound,survival
1,Cc1ccc(-c2nc(CS(=O)(=O)CC(=O)N3CCN(c4cccc(C)c4C)CC3)c(C)o2)cc1,116%
2,CCCCN(CC)C(=O)c1c[nH]c2ccc(S(=O)(=O)N(C)c3ccc(Cl)cc3)cc2c1=O,95%
3,COc1ccc(Nc2nnc(-c3cc4c(ccc5ccccc54)oc3=O)s2)cc1,82%
4,CCOc1ccc(N2CC(NC(=O)Cc3cccs3)CC2=O)cc1 (configuration not stated),73%
5,Cn1cnc(S(=O)(=O)N2CCC(C(=O)Nc3ccc(C#N)cc3)CC2)c1,107%
6,CCOC(=O)N1CCc2c(sc3c2c(=O)n(Cc2ccccc2)c(=O)n3CC(=O)Nc2ccc(C)cc2C)C1,71%
7,CCOc1ccc(S(=O)(=O)N2CCN(c3cc(Cl)ccc3Cl)CC2)c2ccccc12,64%
8,CCCSc1nnc2c(n1)OC(c1ccc(Br)s1)Nc1ccccc1-2 (configuration not stated),53%
9,COc1ccc2c(Sc3ccc(C)cc3)c(C(=O)NC(C)C)[nH]c2c1,86%
10,Cc1ccc(CSc2oc(-c3cccs3)nc2S(=O)(=O)c2ccc(C)cc2)cc1,135%
11,Cc1cc(F)ccc1NC(=O)c1c(C)oc2c1C1=NCCN1C=N2,102%
12,CCOc1ccc(-c2cnc(NCc3ccc(C(F)(F)F)cc3)n2C)cc1,-3% (active)
13,COc1cccc(-n2c(=O)c3c(C)c(C)sc3n(CC(=O)NCCc3ccc(OC)c(OC)c3)c2=O)c1,94%
14,CCCCn1nc(CC(=O)O)c2ccccc2c1=O,83%
15,COc1cccc(/C=N/n2c(N)nc3ccccc32)c1OC,82%
16,CCc1ccc(OCC(=O)N(Cc2ccc(C)cc2)Cc2ccco2)cc1,91%
17,CCOC(=O)c1c(Nc2ccc(C)cc2)nnc(-c2ccccc2)c1-c1ccccc1,1% (active)
18,COc1cccc(CCNC(=O)c2c(O)nc3cc(C)ccn3c2=O)c1,82%
19,CCOc1cccc2cc(-c3cn4c(n3)sc3cc(C)ccc34)c(=O)oc12,-4% (active)

row,Compound,survival
1,CCOC(=O)Cc1cc(=O)[nH]c(/N=C(\N)Nc2ccc3ccccc3c2)n1,98%
2,O=C(CCn1c(=O)oc2ccccc21)n1c(=O)oc2ccccc21,108%
3,O=C(c1ccc(Br)cc1)N1CCN(CCc2ccncc2)CC1,78%
4,COc1cc2c(cc1OC)C(COc1cc(C)cc(C)c1)N(C(=O)c1ccc(S(=O)(=O)N3CCCC3)cc1)CC2 (configuration not stated),73%
5,Cc1ccc(-n2nnnc2CNC(=O)c2ccccc2)cc1C,144%
6,CCOc1ccccc1NC(=O)c1nc(S(=O)(=O)Cc2cccc(C)c2)ncc1Cl,66%
7,Cc1cc(N2CCN(c3ccc(F)cc3)CC2)n2nc(-c3ccc(Cl)cc3)nc2n1,49%
8,CCOc1ccc(C(=O)NCCc2sc(-c3ccc(F)cc3)nc2C)cc1,90%
9,COc1ccc(CNC(=O)c2cc(-c3ccc(C)cc3)nc3n[nH]c(-c4ccc(Br)cc4)c23)cc1,74%
10,Cc1cc(C)c2c(n1)nn1c(C)c(CCC(=O)NCc3ccccc3Cl)c(C)nc21,82%
11,O=C(CCC(=O)N1Cc2ccccc2Oc2ncccc21)Nc1ccc(Cl)cc1,37% (active)
12,CCc1cccc(NC(=O)Nc2csc3c2CCCC3)c1,114%
13,COC(=O)c1ccccc1NC(=S)N(Cc1ccco1)Cc1cc2cc(C)ccc2[nH]c1=O,94%
14,COc1cccc(CN(C(=O)c2cccc(C)c2)C2CCS(=O)(=O)C2)c1 (configuration not stated),65%
15,CCOc1ccc(NC(=O)Cn2cc(C(=O)c3ccc(F)cc3)c(=O)c3cc4c(cc32)OCCO4)cc1,65%
16,Cc1ccc2c(c1)c(=O)c1ccccc1n2CCCC(=O)Nc1ccc(Cl)c(Cl)c1,45% (active)
17,CCN(C(=O)c1cc2c(s1)-c1ccccc1OC2)c1cc(Cl)ccc1OC,15% (active)
18,CCOC(=O)c1c(C)oc2nc(C)nc(NCc3ccccc3OCC)c12,102%
19,CCn1c(CNc2ccc(C)cc2)nnc1SCc1ccccc1,115%
